PubChem BioAssay
Activity calls are given as the source filed them.

Assays:
[1] = system: Plasmodium falciparum Sir2 (PF13_0152, Sir2A); assay: Plasmodium falciparum Sir2A binding compounds – biochemical, small-molecule microarray, 635 nm fluorescence, primary screen (AID 1098); conditions: fluorescence 635 nm, higher = more signal;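 note: score merges spot fluorescence intensity with its signal-to-noise ratio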
[2] = probe aDKK1 binding to arrayed compounds – biochemical, biotinylated probe, 635/667 nm fluorescence, primary screen (AID 1099); conditions: small-molecule microarray, higher = more signal;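 note: score merges 667nm spot fluorescence with signal to noise across triplicate slides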
[3] = probe aCHRDL2 binding to arrayed compounds – biochemical, biotinylated probe, 635/667 nm fluorescence, primary screen (AID 1100); conditions: small-molecule microarray, higher = more signal
[4] = change in splice reporter luminescence, either direction, cell-based, HEK293, spliceosome inhibition project, primary screen (AID 1101); conditions: HEK293 splicing luciferase reporter, 24 h, higher = more signal, called active from +8 up or from −8 down;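 note: HEK293 cells carrying a splicing-competent luciferase reporter gene; test concentration not given here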
[5] = target: Fibroblast growth factor 10 (Homo sapiens) (UniProt O15520); assay: compounds binding fibroblast growth factor 10 – biochemical, small-molecule microarray, 635 nm fluorescence, primary screen (AID 1102); conditions: FGF10 binding, fluorescence 635 nm, higher = more signal
[6] = system: glycogen synthase kinase-3 (GSK3A per assay name; protocol says GSK3B); assay: compounds binding glycogen synthase kinase-3 – biochemical, small-molecule microarray, 635 nm fluorescence, GSK3A, primary screen (AID 1103); conditions: fluorescence 635 nm, higher = more signal; note: the record names both GSK3A and GSK3B
[7] = target: Epidermal growth factor receptor (Homo sapiens) (UniProt P00533); assay: compounds binding epidermal growth factor receptor – biochemical, small-molecule microarray, 635 nm fluorescence, primary screen (AID 1104); conditions: EGFR binding, higher = more signal;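 note: score merges 667 nm emission intensity with spot signal to noise over triplicate slides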
[8] = target: Follistatin-related protein 3 (Homo sapiens) (UniProt O95633); assay: compounds binding follistatin-related protein 3 – biochemical, small-molecule microarray, 635 nm fluorescence, primary screen (AID 1105); conditions: FSTL3 binding, higher = more signal;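 note: score merges emission near 667 nm and signal to noise per printed spot across three slides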
[9] = target: Dickkopf-related protein 1 (Homo sapiens) (UniProt O94907); assay: small molecules binding DKK1 protein – biochemical, small-molecule microarray, 635 nm fluorescence scan, primary screen (AID 1106); conditions: higher = more signal;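 note: score merges emission near 667 nm with signal to noise over three replicate slides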
[10] = system: Inhibin beta A chain (activin A); assay: small molecules binding activin A – biochemical, small-molecule microarray, 635 nm fluorescence scan, primary screen (AID 1107); conditions: INHBA, higher = more signal;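 note: mouse activin A protein probed at 4.33 µg/mL on printed slides; score merges bound-protein fluorescence near 667 nm with spot signal-to-noise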
[11] = system: Human papillomavirus type 1a protein E7 (residues 44-93); assay: small molecules binding HPV E7 44-93 – biochemical, small-molecule microarray, residues 44-93, 635 nm fluorescence, primary screen (AID 1108); conditions: fluorescence 635 nm, higher = more signal;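 note: E7 fragment applied at 1 µg/mL in TBST for 1 h at 4 C; score combines spot fluorescence with its signal to noise ratio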
[12] = hepatitis C replication reporter changes, two-sided – Huh7 cells, luciferase reporter, HCV replication inhibitor project, primary screen (AID 1109); conditions: Huh7 HCV replicon luciferase reporter, 48 h; higher = more signal;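 note: huh7 hepatoma cells harbouring a luciferase neomycin HCV replicon reporter; luciferase luminescence as measure of HCV replicon replication; test concentration not given here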
[13] = target: Left-right determination factor 2 (Homo sapiens) (UniProt O00292); assay: small molecules binding LEFTY2 protein – biochemical, small-molecule microarray, 635 nm fluorescence scan, primary screen (AID 1110); conditions: higher = more signal
[14] = target: Calmodulin-1 (Homo sapiens) (UniProt P0DP23); assay: small molecules binding calmodulin-1 with EGTA – biochemical, small-molecule microarray, Cy5-labelled CALM1, profiling panel (AID 1111); conditions: Cy5-CALM1 binding fluorescence, higher = more signal;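 note: labelled calmodulin applied in Tris saline Tween buffer holding calcium plus EGTA and DTT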
[15] = target: Calmodulin-1 (Homo sapiens) (UniProt P0DP23); assay: small molecules binding Ca-loaded calmodulin-1 – biochemical, small-molecule microarray, Cy5-labelled CALM1, plus calcium, artefact control for SMM control-protein annotation, profiling panel (AID 1112); conditions: Cy5-CALM1 binding fluorescence, higher = more signal;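 note: score merges spot fluorescence with signal to noise from triplicate slides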
[16] = probe aWnt5a binding to arrayed compounds – biochemical, biotinylated probe, 635/667 nm fluorescence, primary screen (AID 1113); conditions: small-molecule microarray, higher = more signal;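 note: score merges 667 nm fluorescence intensity with signal-to-noise per printed feature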
[17] = probe aShh binding to arrayed compounds – biochemical, biotinylated probe, 635/667 nm fluorescence, primary screen (AID 1114); conditions: small-molecule microarray, higher = more signal;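 note: probe is biotin-labelled aShh protein from a stem cell growth factor screen; measures binding of labelled protein to compounds printed on the slide; score merges feature fluorescence at 667 nm with signal-to-noise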
[18] = probe aNog binding to arrayed compounds – biochemical, biotinylated probe, 635/667 nm fluorescence, primary screen (AID 1115); conditions: small-molecule microarray, higher = more signal;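 note: probe is biotinylated aNog protein used at 0.15 µg/mL for 1 h at 4 C; z-score combines 667 nm fluorescence of each spot with its signal to noise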
[19] = target: Torsin-1A-interacting protein 1 (Homo sapiens) (UniProt Q5JTV8); assay: compound microarray binding of lysate hLAP1 – cell lysate, small-molecule microarray, COS7 lysate, 635/667 nm fluorescence, primary screen (AID 1116); conditions: 635 nm fluorescence, higher = more signal
[20] = target: Alpha-bungarotoxin (Bungarus multicinctus) (UniProt P60615); assay: compounds binding labelled alpha-BTX control protein – biochemical, small-molecule microarray, Alexa647 label, 635/667 nm fluorescence, artefact control for SMM control protein annotation, profiling panel (AID 1117); conditions: alpha-BTX-A647 binding fluorescence, higher = more signal
Alpha-bungarotoxin (Bungarus multicinctus), sequence (P60615 whole entry, looked up): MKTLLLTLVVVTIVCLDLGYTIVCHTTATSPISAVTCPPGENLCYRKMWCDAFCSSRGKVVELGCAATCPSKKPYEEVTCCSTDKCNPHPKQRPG

Fibroblast growth factor 10 (Homo sapiens), sequence (O15520 whole entry, looked up): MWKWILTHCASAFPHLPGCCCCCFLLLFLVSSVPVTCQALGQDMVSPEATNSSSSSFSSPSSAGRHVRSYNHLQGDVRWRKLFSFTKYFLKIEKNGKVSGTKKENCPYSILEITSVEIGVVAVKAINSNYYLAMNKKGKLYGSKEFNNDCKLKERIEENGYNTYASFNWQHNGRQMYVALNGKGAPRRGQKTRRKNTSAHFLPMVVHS
Torsin-1A-interacting protein 1 (Homo sapiens), sequence (Q5JTV8 whole entry, looked up): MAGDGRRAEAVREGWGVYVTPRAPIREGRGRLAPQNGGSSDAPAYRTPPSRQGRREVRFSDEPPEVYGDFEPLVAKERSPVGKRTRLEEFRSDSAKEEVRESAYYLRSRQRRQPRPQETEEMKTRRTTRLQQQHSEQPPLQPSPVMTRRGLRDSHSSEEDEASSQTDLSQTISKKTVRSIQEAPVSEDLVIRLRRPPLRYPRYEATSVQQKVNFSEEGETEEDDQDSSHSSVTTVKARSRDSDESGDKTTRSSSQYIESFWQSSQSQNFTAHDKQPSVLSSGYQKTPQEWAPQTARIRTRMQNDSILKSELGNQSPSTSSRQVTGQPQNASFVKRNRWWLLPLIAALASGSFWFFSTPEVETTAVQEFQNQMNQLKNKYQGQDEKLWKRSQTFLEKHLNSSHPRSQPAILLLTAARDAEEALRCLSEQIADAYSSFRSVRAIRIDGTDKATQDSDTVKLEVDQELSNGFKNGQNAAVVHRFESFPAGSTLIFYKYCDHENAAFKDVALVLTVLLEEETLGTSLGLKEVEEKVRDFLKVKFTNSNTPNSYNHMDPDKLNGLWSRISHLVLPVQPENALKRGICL
Follistatin-related protein 3 (Homo sapiens), sequence (O95633 whole entry, looked up): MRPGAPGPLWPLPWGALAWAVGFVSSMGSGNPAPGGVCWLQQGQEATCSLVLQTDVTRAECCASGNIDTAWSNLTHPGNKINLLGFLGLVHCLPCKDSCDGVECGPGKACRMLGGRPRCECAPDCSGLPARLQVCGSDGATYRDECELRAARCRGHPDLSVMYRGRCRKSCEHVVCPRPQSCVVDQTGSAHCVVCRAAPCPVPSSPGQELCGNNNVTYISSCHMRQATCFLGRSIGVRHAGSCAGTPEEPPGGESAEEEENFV
Dickkopf-related protein 1 (Homo sapiens), sequence (O94907 whole entry, looked up): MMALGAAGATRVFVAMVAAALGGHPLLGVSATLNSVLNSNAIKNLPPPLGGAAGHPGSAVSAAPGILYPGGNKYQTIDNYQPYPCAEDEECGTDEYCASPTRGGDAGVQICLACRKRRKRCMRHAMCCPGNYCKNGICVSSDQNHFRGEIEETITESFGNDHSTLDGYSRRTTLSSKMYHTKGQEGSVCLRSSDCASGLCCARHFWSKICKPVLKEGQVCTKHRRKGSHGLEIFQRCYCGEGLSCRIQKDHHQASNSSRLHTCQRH
Epidermal growth factor receptor (Homo sapiens), sequence (P00533 whole entry, looked up): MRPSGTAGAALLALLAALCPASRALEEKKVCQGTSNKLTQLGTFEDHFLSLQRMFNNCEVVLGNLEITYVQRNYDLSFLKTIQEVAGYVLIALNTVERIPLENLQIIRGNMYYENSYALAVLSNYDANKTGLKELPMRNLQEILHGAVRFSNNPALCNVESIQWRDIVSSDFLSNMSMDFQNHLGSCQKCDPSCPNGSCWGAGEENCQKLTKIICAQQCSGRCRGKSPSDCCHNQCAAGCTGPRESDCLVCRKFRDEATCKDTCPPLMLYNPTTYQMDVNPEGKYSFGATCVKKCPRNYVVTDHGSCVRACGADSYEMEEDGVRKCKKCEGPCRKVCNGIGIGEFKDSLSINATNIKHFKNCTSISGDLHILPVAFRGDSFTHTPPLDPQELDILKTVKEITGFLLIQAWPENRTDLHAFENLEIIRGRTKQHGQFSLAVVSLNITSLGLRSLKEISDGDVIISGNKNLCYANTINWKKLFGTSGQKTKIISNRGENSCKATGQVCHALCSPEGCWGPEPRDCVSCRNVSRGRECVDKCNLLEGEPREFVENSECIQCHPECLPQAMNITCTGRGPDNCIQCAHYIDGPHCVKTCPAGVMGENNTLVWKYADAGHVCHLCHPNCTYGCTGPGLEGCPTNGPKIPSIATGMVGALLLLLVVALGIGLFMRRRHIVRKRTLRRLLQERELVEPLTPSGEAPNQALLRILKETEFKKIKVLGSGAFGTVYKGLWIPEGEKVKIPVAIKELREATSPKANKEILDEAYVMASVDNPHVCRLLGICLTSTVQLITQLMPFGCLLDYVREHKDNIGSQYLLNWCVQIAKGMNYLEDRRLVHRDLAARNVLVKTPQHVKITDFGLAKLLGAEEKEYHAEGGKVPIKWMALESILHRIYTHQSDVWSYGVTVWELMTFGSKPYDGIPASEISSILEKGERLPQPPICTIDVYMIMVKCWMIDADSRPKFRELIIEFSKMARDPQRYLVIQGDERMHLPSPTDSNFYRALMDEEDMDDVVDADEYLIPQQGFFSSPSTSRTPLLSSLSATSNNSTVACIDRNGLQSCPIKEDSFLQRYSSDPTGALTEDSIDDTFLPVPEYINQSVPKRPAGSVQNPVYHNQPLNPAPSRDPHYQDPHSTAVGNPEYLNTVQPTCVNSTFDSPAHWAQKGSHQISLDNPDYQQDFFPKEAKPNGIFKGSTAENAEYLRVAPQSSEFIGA
Left-right determination factor 2 (Homo sapiens), sequence (O00292 whole entry, looked up): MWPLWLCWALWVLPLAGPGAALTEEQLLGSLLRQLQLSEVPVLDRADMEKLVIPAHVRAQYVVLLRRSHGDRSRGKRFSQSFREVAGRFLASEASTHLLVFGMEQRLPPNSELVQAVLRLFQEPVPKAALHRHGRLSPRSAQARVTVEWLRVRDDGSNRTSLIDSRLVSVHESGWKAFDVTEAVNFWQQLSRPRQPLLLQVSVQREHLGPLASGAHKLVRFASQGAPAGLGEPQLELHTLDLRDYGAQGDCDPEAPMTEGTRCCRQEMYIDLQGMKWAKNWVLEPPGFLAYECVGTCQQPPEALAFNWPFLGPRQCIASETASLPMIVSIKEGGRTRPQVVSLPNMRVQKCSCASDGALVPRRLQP

Structure (SMILES) | composite z-score [1] | composite z-score [2] | composite z-score [3] | z-score [4] | composite z-score [5] | composite z-score [6] | composite z-score [7] | composite z-score [8] | composite z-score [9] | composite z-score [10] | composite z-score [11] | z-score [12] | composite z-score [13] | composite z-score [14] | composite z-score [15] | composite z-score [16] | composite z-score [17] | composite z-score [18] | composite z-score [19] | composite z-score [20]
COC(=O)[C@@]1(Cc2ccc(OC)cc2)[C@H]2c3cc(C(=O)N(C)C)n(CCO)c3C[C@H]2CN1C(=O)c1ccccc1 | 0.137 | 1.14 | 1.27 | 0.994 (inactive) | 0.0882 | -0.402 | -0.735 | -0.42 | -1.18 | 1.07 | -0.317 | -0.441 | -0.511 | 1.67 | 1.1 | -0.0398 | 0.0044 | -0.426 | 3.28 | 1.18
COCCOC(=O)N1C(=O)[C@@]2(c3cc(C#Cc4ccc(OC)cc4)ccc31)[C@H](C(=O)Nc1nc3ccccc3s1)[C@H]1C(=O)O[C@H](c3ccccc3)[C@H](c3ccccc3)N1[C@@H]2c1ccc(O)cc1 | 1.48 | 0.166 | -0.0767 | -0.591 (inactive) | 1.39 | 1.29 | 0.571 | 1.24 | 0.875 | 0.318 | 1.38 | -0.841 | 0.631 | 0.876 | -0.138 | 0.0559 | 0.314 | -0.376 | 0.37 | 1.34
CCCC[C@@H](O)C1=C(COc2ccccc2)C[C@H]2C(=O)N(C)C(=O)[C@H]2[C@H]1CO | 0.119 | -0.423 | -0.575 | -1.3 (inactive) | -0.0816 | -0.0425 | -0.333 | -0.0008 | -0.0034 | 0.799 | -1.05 | -0.408 | -0.164 | -0.756 | -0.527 | -0.195 | -0.2 | -0.519 | -1 | -0.149
C[N+](C)(C)CCCC[C@@H]1NC(=O)[C@H]2C[C@@H](C(=O)NCCCCCCN)[C@@H](c3ccc(O)cc3)N2C1=O | 1.38 | 0.608 | 0.659 | 0.587 (inactive) | 0.687 | 1.3 | -0.397 | -0.0878 | 0.0717 | -0.695 | 1.17 | -0.481 | 0.0608 | 0.756 | 0.342 | 0.127 | 0.541 | 0.0561 | 0.567 | 0.925
CC[C@H]1C2=C3C(CC[C@H]4C(OCc5ccc(F)cc5C(F)(F)F)OC[C@](C)([C@@H]34)N(C(=O)OC(C)(C)C)C2)C(COC)C1COC (stereo not given in full) | -0.0539 | 0.222 | 0.475 | 0.477 (inactive) | -0.0147 | -0.652 | -0.52 | 0.269 | -0.384 | 0.561 | 0.732 | -0.25 | -0.696 | 0.914 | 0.771 | 0.0768 | -0.214 | 1.33 | -0.0575 | 0.0915
CCCCCCc1nc(C2CC2)cc2c1[Si](C(C)C)(C(C)C)OC2 | -0.552 | -0.226 | -0.144 | -1.71 (inactive) | -0.729 | -0.461 | -0.375 | -0.762 | -0.356 | 0.819 | -1.03 | -0.622 | -0.53 | 0.208 | 0.0599 | -0.184 | -0.214 | -0.0784 | -0.476 | -0.221
O=C1NC(=O)C2C1C=CC(C(O)c1cccc3ccccc13)N2Nc1ccc(Cl)cc1Cl (stereo not given) | 0.477 | 0.911 | 1.16 | 1.02 (inactive) | 0.46 | 0.267 | -0.459 | 0.0589 | -1.03 | 1.01 | 1.38 | -0.445 | -0.908 | 1.49 | 0.973 | 0.0654 | 0.481 | 1.4 | 0.723 | 1.1
[N-]=[N+]=NCc1ccccc1C[C@@]1(C(=O)NCc2ccccc2)N=C(c2ccc(OCCCO)cc2)O[C@@H]1c1ccccc1N=[N+]=[N-] | -0.108 | 0.559 | 1.13 | -0.758 (inactive) | 0.894 | 1.21 | -0.475 | -0.206 | -0.666 | 0.376 | 1.41 | -2.26 | -0.346 | 1.31 | 0.845 | 0.0839 | 0.108 | 1.29 | 1.45 | 0.937
COCCCNC(=O)[C@]1(CCS(=O)(=O)c2ccccc2)N=C(c2ccc(OCCCO)cc2)O[C@@H]1c1ccccc1CN=[N+]=[N-] | 1.51 | 1.41 | 1.26 | -0.325 (inactive) | 1.54 | 1.32 | 0.233 | 1.2 | -0.0602 | 0.746 | 0.826 | -1.47 | 0.329 | 2.49 | 1.12 | 0.392 | 0.536 | 1.54 | 2.7 | 2.16
CC1=C[C@@]2(CO)C(=O)[C@]3(CO3)[C@@H]1[C@H]1[C@]2(C)C=C(CO)C(=O)[C@]12CO2 | 0.451 | 0.0159 | -0.52 | -0.23 (inactive) | 0.302 | 0.296 | 0.33 | 0.951 | 0.241 | 0.421 | 0.122 | -1.61 | 0.351 | -0.163 | -0.0609 | -0.0799 | -0.123 | -0.488 | -0.312 | 0.242
NCCCCCNC(=O)[C@@H]1C[C@@H]2C(=O)NCC(=O)N2[C@@H]1c1cccc(OCCO)c1 | 1.06 | 0.237 | 0.0759 | -0.852 (inactive) | 1 | 1.26 | 0.396 | 0.669 | 1.05 | 0.732 | 1.2 | -0.878 | 0.79 | 0.885 | 0.433 | -0.0202 | 0.412 | 0.217 | 0.513 | 1.01
